The values that follow come from ChEMBL document CHEMBL3988442, “University of Dundee, Small-Polar-MMV Screening Library” (2021).

Hit rate of the full screen: of about 48,000 compounds, about 13,000 (27%) showed an effect of 50% or more. The list shows a part of the results.

The experiment concerns Wolbachia pipientis. Put plainly: Anti-Wolbachia Cell-Based Screen. The class given is functional. On the set-up: scale not given: in the data most compounds retested in dose-response had high values. The settings on record: 5 µM.
As to `CS(=O)(=O)CCC(=O)NC1CC(c2cccc(Cl)c2)C1` (configuration not stated), the “Percent Effect” value is recorded as -6.793%.

`O=C(Cc1cccc(F)c1F)NC1COc2ccccc2C1=O` (configuration not stated): the “Percent Effect” value is on record as 2.844%.

Consider `CCN(CC)c1ncnc2c1CCN(c1ccc(C)nn1)CC2`, for which the “Percent Effect” value is on record as 109.1%. Regarding `CCOC(=O)c1nc(COc2c(C)occc2=O)no1`, the “Percent Effect” value amounted to 107.7%. `O=C(c1cnccn1)N1C[C@@H]2CC[C@H](C1)N(C(=O)Cc1ccsc1)C2`: the “Percent Effect” value is recorded as 0.9084%. As for `CC[C@@]1(O)CCN(C(=O)c2ccc(OC(F)F)cc2)C[C@H]1O`, the “Percent Effect” value is on record as -4.955%.

As for `NS(=O)(=O)c1cnc(NCC2(c3cccc(F)c3)CCOCC2)s1`, the “Percent Effect” value is -14.69%. For `CCn1nccc1C(=O)NC(Cn1cccn1)C(C)(C)C` (configuration not stated), the “Percent Effect” value is 98.31%. With `N#CC1(C(=O)N2CCN(Cc3cscn3)CC2)CCCC1`, the “Percent Effect” value was -7.08%. In the case of `OC1(CNCCSc2ccccn2)CCCNC1` (configuration not stated), the “Percent Effect” value is listed as -44.86%. For `CCN1CCCC(c2c(-c3ccccc3)ncn2Cc2cccnc2)C1` (configuration not stated) the value was -13.51%. Regarding `CCSCCC(C)N(C)C(=O)c1cc(C)on1` (configuration not stated), the “Percent Effect” value amounted to -12.53%.

As to `Cc1ccsc1CCNC(=O)CCC1CCCCN1C` (configuration not stated), the “Percent Effect” value was found to be 3.946%.

On to `CCn1ccnc1CN1CCN(c2nccc(OC)n2)CC1C` (configuration not stated), for which the “Percent Effect” value is -24.68%. Under `COc1ccc(N2CCCN(CC(=O)N3CCNC(=O)C3)CC2)cc1` stands -7.971%; under `COCCn1nc(C(=O)N2CCOCC2C)ccc1=O` (configuration not stated), 3.322%. `COCCN(C)C(=O)Nc1cc2c(cc1SC)OCCO2`: the “Percent Effect” value is -4.661%. For `O=C(c1cc(=O)[nH][nH]1)N1CCCC2(CCC(=O)N(C3CCCC3)C2)C1` (configuration not stated) the value was -4.852%. As for `CC(C)c1noc(C[S+]([O-])CC(=O)Nc2ccc(F)c(F)c2)n1` (configuration not stated), the “Percent Effect” value was -5.19%.

For `CC1CCN(C(=O)[C@@H]2C[C@@H]3CCN(Cc4nccs4)C[C@H]3O2)CC1.O=C(O)C(F)(F)F`, the “Percent Effect” value was 95.79%. Under `NC(=O)CC1CCN(C(=O)c2cccn2Cc2cccs2)CC1` stands 101.5%; under `Cn1nnc(NCc2ccc(OCc3ccc(Cl)cc3)cc2)n1`, 101.9%. In the case of `Cc1noc(C)c1CS(=O)(=O)CC(=O)NCCc1cccs1`, the “Percent Effect” value is on record as 0.1957%.

Consider `CC(NCc1ccnc(OC2CCC2)c1)c1cnn(C)c1` (configuration not stated), for which the “Percent Effect” value was found to be 127.4%. `CN(C)c1cccc(C(=O)N2CCCC2c2ncc3c(n2)CCNC3)c1.Cl` (configuration not stated): the “Percent Effect” value was determined as 118.3%. Under `O=C1CC(C(=O)Nc2nnc(-c3cccs3)[nH]2)c2ccccc2N1` (configuration not stated) stands -3.979%; under `CN(Cc1ccco1)[C@@H]1CN(CC2CCOCC2)[C@@H]2CCCO[C@H]12.O=C(O)C(F)(F)F.O=C(O)C(F)(F)F`, 6.763%; under `COC(=O)C1CCCCN1C(=O)c1ccc(N(C)C)cc1F` (configuration not stated), -10.97%. Regarding `Cc1ccc(CN2CCC3(CCCN(C(=O)N(C)C)C3)C2)cc1` (configuration not stated), the “Percent Effect” value is reported as -1.979%. Under `Cn1c2ccc(F)cc2c2ncn(CCN3CCOCC3)c(=O)c21` stands 129.5%.

Consider `N[C@H]1CN(C(=O)c2ccc(Cl)cc2F)C[C@@H]1C1CC1`, for which the “Percent Effect” value is recorded as -16.98%. For `CCC(=O)N1CCCC1c1n[nH]cc1-c1ccccc1F` (configuration not stated), the “Percent Effect” value was 184.8%.

Turning to `CCc1cnc(CNC(=O)N2CCCC(c3ncc[nH]3)C2)s1` (configuration not stated), the “Percent Effect” value is recorded as -16.47%. As to `CCc1cc(N[C@H]2CCC[C@H]2O)n2nccc2n1`, the “Percent Effect” value is recorded as -17.41%. Turning to `CCN(C(=O)c1cccc2c1OCO2)c1ccccc1`, the “Percent Effect” value was -1.465%. Under `COc1ccc(F)c(F)c1CN1CCC2(CC1)[C@H](O)C[C@@H]2OCCN` stands 1.725%; under `Cl.OC(CNCc1ccccc1C(F)(F)F)c1ccccc1` (configuration not stated), -21.52%. Under `c1nc(NCC2(N3CCOCC3)CCSC2)c2sccc2n1` (configuration not stated) stands -18.02%; under `O=C(NC[C@H]1OC[C@@H]2CN(Cc3ccco3)CC[C@@H]21)c1cscn1.O=C(O)C(F)(F)F`, 98.96%. As to `COc1nc2c(cc1C(=O)N(C)Cc1[nH]nc3c1CCC3)CCC2`, the “Percent Effect” value was determined as 7.806%.

For `O=C(N1CCCC1)N1CCN(Cc2cccnc2)c2ncccc2C1.O=C(O)C(F)(F)F.O=C(O)C(F)(F)F`, the “Percent Effect” value was 101.8%. `CC(=O)NCC(=O)N1CCCC2(CCC(=O)N(CCc3c[nH]cn3)C2)C1` (configuration not stated): the “Percent Effect” value was 7.336%. For `CC(=O)N1CCCN(C(C)C(=O)Nc2ccnn2C(C)C)CC1` (configuration not stated) the value was 14.5%; for `COCc1noc(-c2ccc(N3CCCC3c3nccs3)nc2)n1` (configuration not stated), 1.711%; for `CCN(CC)C(=O)[C@@H]1C[C@@H](NC(=O)c2ccn(C(C)(C)C)c2)CN1C`, -2.553%. `CCOc1cccc2c1OCC(C(=O)NS(=O)(=O)Cc1ccccc1)=C2`: the “Percent Effect” value is given as -3.971%. Take `Cc1nc(-c2cc(Cl)c3c(c2)CC(CN)O3)c[nH]1` (configuration not stated): the “Percent Effect” value is reported as 12.8%. With `N#Cc1ccccc1C(=O)N1C[C@@H](CN2CCOCC2)[C@@H](CO)C1`, the “Percent Effect” value was -6.039%.

Turning to `CC(c1ccco1)N(C)C(=O)NCCOc1ccc(C#N)cc1` (configuration not stated), the “Percent Effect” value is listed as 99.5%. For `COc1ccc2c(c1)OC1(CCN(Cc3ccccc3C)CC1)CC2=O`, the “Percent Effect” value was 114.8%.

With `Cc1ccc2c(c1)CCC21CCN(CCO)CC1`, the “Percent Effect” value is listed as 9.958%. For `Cc1ncc(CN(C)C(=O)Nc2cccc(N3CCNC3=O)c2)s1`, the “Percent Effect” value is given as -6.99%.

Consider `Cc1cccc(Nc2ccc(C3CCN(Cc4ncc[nH]4)CC3)nc2)n1`, for which the “Percent Effect” value was 108.6%. With `COCCOc1cccc(CNCC2CN(C)CCO2)c1` (configuration not stated), the “Percent Effect” value was found to be 121.8%. Take `Cc1c(C(=O)N2CCCOCC2)nnn1-c1cccc2cnccc12`: the “Percent Effect” value stood at 5.187%. Regarding `Cc1ccc(CC2COCCN(S(=O)(=O)c3ccccc3)C2)nc1` (configuration not stated), the “Percent Effect” value stood at 86.08%. Under `COc1ccc(C2(CNC(C)c3nnc(C)o3)CCCCC2)cc1` (configuration not stated) stands -5.469%; under `CC(=O)N1CCC2(CC1)CN(C(=O)[C@@H]1CSCN1)c1ccc(Cl)cc12.O=C(O)C(F)(F)F`, 102.4%. Consider `CC1(NC(=O)CC2CCc3ccccc32)CCOCC1` (configuration not stated), for which the “Percent Effect” value was found to be -18.69%. On to `Cn1cc(CN2CCc3c(COCc4ccncc4)cncc3C2)cn1`, for which the “Percent Effect” value is reported as 11%. Under `O=C1Nc2ccccc2/C1=C1\CCCCCN1` stands 122.1%.

Consider `CC(C)N1CCCCC1CCn1cnc2cc(C(F)(F)F)ccc2c1=O` (configuration not stated), for which the “Percent Effect” value came to 86.9%. As for `CS(=O)(=O)N1CC[C@H]2O[C@H](C(=O)NCCc3ccncc3)CC[C@H]21.O=C(O)C(F)(F)F`, the “Percent Effect” value is given as -5.225%. On to `CCc1ccccc1OC1CN(C(=O)CN(C)Cc2ccncc2)C1`, for which the “Percent Effect” value came out at 0.8406%. As to `Cc1nn(C)cc1-c1cc(C(F)(F)F)n(CCCN)n1`, the “Percent Effect” value is 117.1%. Under `NCCc1c(-c2ccc(F)cc2)[nH][nH]c1=O` stands 105.4%; under `COCC(=O)N1CCC(c2nccn2CC2CC2)CC1`, -30.12%.
